Compound activity deposited in PubChem by Broad Institute.
Compounds with a hit are over-represented: about 0.53% of the library has one in this group of screens.
TcdB inh = inhibitors of Clostridioides difficile toxin B glycohydrolase | P18177 | 350,000 tested, 0.24% active | AID 652162 | inhibition, % at 9.99 µM | TcdB glycohydrolase enzymatic assay, plate reader; in the data active = inhibition above about 10%
Target sequence (P18177 whole entry, looked up): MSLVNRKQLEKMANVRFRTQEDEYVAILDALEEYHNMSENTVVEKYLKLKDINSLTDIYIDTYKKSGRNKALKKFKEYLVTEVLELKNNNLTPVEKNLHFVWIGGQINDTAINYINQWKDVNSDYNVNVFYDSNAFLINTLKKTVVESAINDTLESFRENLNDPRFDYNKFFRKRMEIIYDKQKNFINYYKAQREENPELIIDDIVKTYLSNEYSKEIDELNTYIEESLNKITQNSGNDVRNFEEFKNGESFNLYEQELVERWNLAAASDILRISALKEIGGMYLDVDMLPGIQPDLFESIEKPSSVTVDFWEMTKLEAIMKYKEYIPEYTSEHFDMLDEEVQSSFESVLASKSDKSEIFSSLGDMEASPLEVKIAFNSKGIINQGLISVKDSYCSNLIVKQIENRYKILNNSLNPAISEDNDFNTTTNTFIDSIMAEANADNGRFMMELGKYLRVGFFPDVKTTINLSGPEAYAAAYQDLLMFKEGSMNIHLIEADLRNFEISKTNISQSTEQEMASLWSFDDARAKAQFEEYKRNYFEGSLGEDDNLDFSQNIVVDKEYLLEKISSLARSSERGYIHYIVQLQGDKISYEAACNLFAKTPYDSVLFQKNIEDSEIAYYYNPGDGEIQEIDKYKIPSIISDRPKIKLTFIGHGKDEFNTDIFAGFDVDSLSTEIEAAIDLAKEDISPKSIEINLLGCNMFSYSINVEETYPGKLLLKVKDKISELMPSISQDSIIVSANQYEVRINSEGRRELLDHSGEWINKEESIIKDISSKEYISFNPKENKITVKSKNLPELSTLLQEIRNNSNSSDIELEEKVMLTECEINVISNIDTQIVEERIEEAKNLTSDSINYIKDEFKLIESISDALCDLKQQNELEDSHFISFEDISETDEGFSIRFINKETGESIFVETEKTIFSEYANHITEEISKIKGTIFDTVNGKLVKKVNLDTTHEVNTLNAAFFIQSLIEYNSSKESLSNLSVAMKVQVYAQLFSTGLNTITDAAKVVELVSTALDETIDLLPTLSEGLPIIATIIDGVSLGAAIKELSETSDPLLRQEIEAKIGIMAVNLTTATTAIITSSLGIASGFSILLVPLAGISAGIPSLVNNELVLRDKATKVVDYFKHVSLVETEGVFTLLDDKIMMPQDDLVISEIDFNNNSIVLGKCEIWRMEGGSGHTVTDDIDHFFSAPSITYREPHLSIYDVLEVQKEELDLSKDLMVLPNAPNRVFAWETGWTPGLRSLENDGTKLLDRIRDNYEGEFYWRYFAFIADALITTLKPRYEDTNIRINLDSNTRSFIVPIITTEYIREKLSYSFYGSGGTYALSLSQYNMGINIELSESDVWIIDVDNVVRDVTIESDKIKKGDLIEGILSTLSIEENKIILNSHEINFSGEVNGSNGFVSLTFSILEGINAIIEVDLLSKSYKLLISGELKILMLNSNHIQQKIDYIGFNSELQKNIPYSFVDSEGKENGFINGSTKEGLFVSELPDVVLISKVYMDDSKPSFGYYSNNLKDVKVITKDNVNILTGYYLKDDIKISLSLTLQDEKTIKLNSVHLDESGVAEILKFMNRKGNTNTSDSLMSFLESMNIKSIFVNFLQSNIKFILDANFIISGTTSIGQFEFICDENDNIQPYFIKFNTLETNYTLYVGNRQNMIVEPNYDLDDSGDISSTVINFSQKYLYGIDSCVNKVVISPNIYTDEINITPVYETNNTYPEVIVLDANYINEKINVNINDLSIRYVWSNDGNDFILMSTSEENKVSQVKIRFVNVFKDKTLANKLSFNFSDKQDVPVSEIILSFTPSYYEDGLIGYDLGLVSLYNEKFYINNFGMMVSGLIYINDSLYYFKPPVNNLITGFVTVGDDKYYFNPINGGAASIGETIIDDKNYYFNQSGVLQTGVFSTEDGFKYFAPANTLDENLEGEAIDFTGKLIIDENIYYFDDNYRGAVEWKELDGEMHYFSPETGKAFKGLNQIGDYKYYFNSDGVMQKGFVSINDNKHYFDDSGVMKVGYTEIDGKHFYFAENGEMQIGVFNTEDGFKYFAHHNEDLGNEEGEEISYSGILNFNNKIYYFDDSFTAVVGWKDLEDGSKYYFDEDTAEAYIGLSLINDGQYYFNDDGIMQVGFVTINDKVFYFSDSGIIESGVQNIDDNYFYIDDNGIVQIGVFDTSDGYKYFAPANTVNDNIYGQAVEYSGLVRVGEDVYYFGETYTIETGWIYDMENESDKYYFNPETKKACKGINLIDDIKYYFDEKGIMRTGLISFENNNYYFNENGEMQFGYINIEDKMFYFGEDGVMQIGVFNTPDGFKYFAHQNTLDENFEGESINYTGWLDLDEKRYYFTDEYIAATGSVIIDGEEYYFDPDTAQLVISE
PrP UTR inh = inhibition of PrP 5' UTR reporter expression; 340,000 tested, 0.35% active; cell-based PrP 5' UTR mRNA reporter, plate reader; AID 488862; inhibition, % (test concentration not listed); in the data active = inhibition above about 52%; also: 0 = median of the neutral control wells
Y pestis TopoI = blocks Yersinia pestis topoisomerase I activity; 360,000 tested, 0.064% active; activity, % at 10 µM; Y. pestis Topo-I cleavage product accumulation, plate reader; in the data active = activity above about 50%, passing the limit was not always enough; inconclusive = no clear call, values can overlap the other calls
BioA inh = blocks M. tuberculosis BioA enzyme activity. inhibition, % at 9.99 µM. 360,000 tested, 0.096% active. purified M. tuberculosis BioA enzyme, plate reader; in the data active = inhibition above about 40%; inconclusive = no clear call, values can overlap the other calls
PrP UTR cherry = prion 5' UTR mRNA inhibition, cherry-pick retest | shares compounds with PrP UTR inh | cell-based prion protein 5' UTR reporter, plate reader | inhibition, % at 2.5 µM | 1,100 tested, 48% active | AID 504592; in the data active = inhibition above about 54%; inconclusive = no clear call, values can overlap the other calls
Active calls of the source: *; u = inconclusive; x = no result shown; ! = repeats disagree.

SMILES	TcdB inh	PrP UTR inh	Y pestis TopoI	BioA inh	PrP UTR cherry
COc1ccc2c3c(n(C)c2c1)[C@H](CO)N(C(=O)Nc1ccc(F)cc1)CC31CCN(C(=O)CN2CCOCC2)CC1	0	x	x	x	x
O=C(Nc1cccc(C(=O)O)c1)Nc1ccc2c(c1)OCO2	1	84*	3	-3	73*
COc1ccc(OC)c(-c2nc(C(=O)NCCCN3CCOCC3)cc3c2[nH]c2ccccc23)c1	4	54*	21	1	1
CCCCNC1=CC(=O)C(=O)c2ccccc21	0	-32	2	x	x
COc1cccc(CNC(=O)COC(=O)c2cc([N+](=O)[O-])ccc2N2CCCC2)c1	-1	84*	31	-3	1
COc1cccc(C(=O)Nc2ccccc2N2CCCC2)c1	x	-17	-7	0	x
COc1cc([N+](=O)[O-])ccc1NC(=O)COC(=O)C=C(C)C	0	61*	-1	-2	-22
Cc1cc(C(=O)CN2C(=O)c3ccccc3S2(=O)=O)c(C)n1-c1ccccc1	x	57	10	-4	x
COc1ccc(S(=O)(=O)Nc2ccc3c(c2)CC(=O)N([C@@H](C)CO)C[C@H](C)[C@@H](CN(C)C(=O)Nc2ccc(F)cc2)O3)cc1	x	x	x	-2	x
COc1cc(-c2noc(C)c2-c2ccc3[nH]ccc3c2)cc(OC)c1OC	x	-17	7	-1	x
C[C@@H]1CN([C@H](C)CO)C(=O)c2cccc(NC(=O)Nc3ccc(C(F)(F)F)cc3)c2O[C@@H]1CN(C)C(=O)Nc1ccc(C(F)(F)F)cc1	0	x	x	4	x
N#Cc1c(NC(=O)CSc2ncn[nH]2)sc2c1CCCC2	x	68*	-3	3	67*
CN(C)c1ccc(/C=C2\SC(=O)N(CCc3nnc(N)s3)C2=O)cc1	1	56*	-8	x	76*
CC1=C(C(=O)Nc2ccc(CC(=O)NCc3ccc(OC(C)C)cc3)cc2)SCCO1	1	72*	22	-1	87*
O=C([C@H]1[C@H](CO)[C@H]2Cn3c(cccc3=O)[C@H]2N1C(=O)CC1CC1)N1CCCCC1	1	x	x	-1	x
CC(C)OCCCNC(=O)Cc1ccc(Br)cc1	x	83*	3	x	1
COc1ccc(Cl)cc1NC(=O)/C=C\C(=O)O	x	70*	-6	-2	-10
N=C(N)SCP(=O)(c1ccccc1)c1ccccc1	-1	64*	6	x	3
NC(Cc1ccc(O)cc1)c1cn([C@@H](CCC(=O)O)C(=O)N2CCNCC2)nn1 (some centres not stated)	2	64*	4	1	-2
S=C(NCc1ccco1)Nc1ccc(Br)cn1	-1	-13	9	-1	x
CCOc1ccccc1C1CC(=O)Nc2cc3c(cc21)OCCO3 (configuration not stated)	x	56*	19	0	84*
CCCNC(=O)C[C@@H]1CC[C@@H]2[C@H](COC[C@@H](O)CN2C(=O)c2ccccn2)O1	-1	x	x	-4	x
COc1cccc(-c2ccc3ncnc(NCc4cc(C)cs4)c3c2)c1	1	61*	10	0	-3
Cc1csc(NC(=O)c2ccc(N3CCCC3=O)cc2)n1	1	56*	-2	x	u
COC(=O)c1ccccc1NC(=O)C(C)c1ccc([N+](=O)[O-])cc1 (configuration not stated)	2	64*	18	x	2
SMILES	TcdB inh	PrP UTR inh	Y pestis TopoI	BioA inh	PrP UTR cherry
CCCCN1C=CC(=C2C(=O)c3ccccc3C2=O)C=C1	1	87*	-2	-2	92*
CC(=O)Nc1ccc(N2CCCC(C)C2)c([N+](=O)[O-])c1 (configuration not stated)	2	-3	-10	x	x
O=C(NC(=S)/C(=C1\CCCCCN1)[N+](=O)[O-])c1ccccc1	x	59*	-9	-1	x
Cc1nn(-c2ccc3ccccc3c2)c(=O)c2ccccc12	1	-67	-7	1	x
Clc1ccc(COn2c(-c3ccc(Cl)cc3)nc3ccccc32)cc1	x	-24	27	-1	x
CO[C@@H]1CN(C)C(=O)c2ccc(NC(=O)C3CCC3)cc2OC[C@@H](C)N(Cc2cccnc2)C[C@@H]1C	0	x	x	5	x
Cc1cccc(NC(=O)CCNS(=O)(=O)c2cccc3nonc23)c1	2	8	8	1	x
COc1cc2c(c(OC)c1OC)-c1ccc(O)cc1C(NC(C)=O)CC2 (configuration not stated)	0	73*	0	1	87*
C[C@H]1CN([C@@H](C)CO)S(=O)(=O)c2ccc(-c3cccnc3)cc2O[C@@H]1CN(C)C(=O)C1CCCCC1	2	x	x	22	x
CC(=O)Nc1ccc(OC(=O)c2cc([N+](=O)[O-])ccc2Cl)cc1	2	-15	5	0	x
O=C(C[C@H]1C[C@H]2c3cc(NC(=O)c4cccnc4)ccc3O[C@H]2[C@@H](CO)O1)NCc1cc(F)ccc1F	-1	x	x	3	x
O=C(Nc1ccccc1F)N1C[C@H]2[C@@H](c3ccccc31)[C@H](CO)N2C(=O)c1ccccc1F	2	x	x	4	x
COc1ccc(Cl)cc1NC(=O)CSc1nnc(CNC(=O)c2ccco2)o1	0	-20	0	0	x
COc1ccc(OC)c(S(=O)(=O)N2Cc3ccccc3CC2C(=O)Nc2nccs2)c1 (configuration not stated)	x	69*	-3	-2	-33
O=C(Nc1ccncc1)C1COc2ccccc2O1 (configuration not stated)	x	-24	5	1	x
O=C(c1ccc(F)cc1)N1CC(=O)N2[C@H](C1)[C@H](c1ccc(C#CC3CCCC3)cc1)[C@@H]2CO	1	x	x	x	x
C[C@@H]1CCCCO[C@@H](CN(C)C)[C@@H](C)CN([C@@H](C)CO)C(=O)c2cc(NS(=O)(=O)c3ccccc3)ccc2O1	0	x	x	-2	x
CC1=Nc2cc(C(=O)NCc3ccco3)ccc2Sc2ccc(C)cc21	x	61*	11	-3	88*
CCOC(=O)NC1CCc2cc(OC)c(OC)c(OC)c2-c2ccc(SC)c(=O)cc21 (configuration not stated)	1	58*	8	x	86*
CCCCNS(=O)(=O)c1ccc(NC(=O)Cc2ccc(OC)cc2)cc1	1	69*	15	x	10
Cc1cccc(/C=C2\CCC(=C3SCCCS3)C2=O)c1	x	55*	24	x	u
Cc1ccc(NNC(=O)c2ccno2)cc1C	88*	-12	0	x	x
Cc1ccc(C(=O)n2c(N)nc3ccccc32)cc1	0	74*	-3	1	55*
C[C@@H]1CN([C@@H](C)CO)C(=O)Cc2cc(NC(=O)Cc3cn(C)c4ccccc34)ccc2O[C@H]1CN(C)Cc1ccccc1	0	x	x	3	x
COc1ccc(Nc2nc(-c3c(C)nc4ncccn34)cs2)cc1	1	65*	6	x	87*
CC(=O)N(c1ccccc1C)S(=O)(=O)c1ccc(Cl)cc1	11*	9	-5	x	x
CCCNC(=O)Nc1ccc2c(c1)C(=O)N(C)C[C@H](OC)[C@@H](C)CN(Cc1ccc(-c3ccccn3)cc1)[C@H](C)CO2	0	x	x	-1	x
COc1cc(SC)ccc1C(=O)Nc1ccc(Cl)cn1	1	60*	2	-2	55*
COc1ccccc1C(=O)Nc1ccc2c(c1)nc1n2CCN(Cc2ccccc2)C1	1	56*	13	0	-4
